Measured values: ChEMBL document CHEMBL1201862, “PubChem BioAssay data set” (2004)
The campaign covered roughly 400,000 compounds. About 2,100 (0.53%) were called active. Not shown: some 14% with an inconclusive outcome. No rule for the calls is given here. The list comes from a sample in which actives are over-represented; it also holds similar structures and randomly drawn compounds.

Target: Ataxin-2 (Homo sapiens) (UniProt Q99700)
Experiment: qHTS for Inhibitors of ATXN expression.
Format: functional

Sequence of Ataxin-2 (Homo sapiens) (Q99700 whole entry): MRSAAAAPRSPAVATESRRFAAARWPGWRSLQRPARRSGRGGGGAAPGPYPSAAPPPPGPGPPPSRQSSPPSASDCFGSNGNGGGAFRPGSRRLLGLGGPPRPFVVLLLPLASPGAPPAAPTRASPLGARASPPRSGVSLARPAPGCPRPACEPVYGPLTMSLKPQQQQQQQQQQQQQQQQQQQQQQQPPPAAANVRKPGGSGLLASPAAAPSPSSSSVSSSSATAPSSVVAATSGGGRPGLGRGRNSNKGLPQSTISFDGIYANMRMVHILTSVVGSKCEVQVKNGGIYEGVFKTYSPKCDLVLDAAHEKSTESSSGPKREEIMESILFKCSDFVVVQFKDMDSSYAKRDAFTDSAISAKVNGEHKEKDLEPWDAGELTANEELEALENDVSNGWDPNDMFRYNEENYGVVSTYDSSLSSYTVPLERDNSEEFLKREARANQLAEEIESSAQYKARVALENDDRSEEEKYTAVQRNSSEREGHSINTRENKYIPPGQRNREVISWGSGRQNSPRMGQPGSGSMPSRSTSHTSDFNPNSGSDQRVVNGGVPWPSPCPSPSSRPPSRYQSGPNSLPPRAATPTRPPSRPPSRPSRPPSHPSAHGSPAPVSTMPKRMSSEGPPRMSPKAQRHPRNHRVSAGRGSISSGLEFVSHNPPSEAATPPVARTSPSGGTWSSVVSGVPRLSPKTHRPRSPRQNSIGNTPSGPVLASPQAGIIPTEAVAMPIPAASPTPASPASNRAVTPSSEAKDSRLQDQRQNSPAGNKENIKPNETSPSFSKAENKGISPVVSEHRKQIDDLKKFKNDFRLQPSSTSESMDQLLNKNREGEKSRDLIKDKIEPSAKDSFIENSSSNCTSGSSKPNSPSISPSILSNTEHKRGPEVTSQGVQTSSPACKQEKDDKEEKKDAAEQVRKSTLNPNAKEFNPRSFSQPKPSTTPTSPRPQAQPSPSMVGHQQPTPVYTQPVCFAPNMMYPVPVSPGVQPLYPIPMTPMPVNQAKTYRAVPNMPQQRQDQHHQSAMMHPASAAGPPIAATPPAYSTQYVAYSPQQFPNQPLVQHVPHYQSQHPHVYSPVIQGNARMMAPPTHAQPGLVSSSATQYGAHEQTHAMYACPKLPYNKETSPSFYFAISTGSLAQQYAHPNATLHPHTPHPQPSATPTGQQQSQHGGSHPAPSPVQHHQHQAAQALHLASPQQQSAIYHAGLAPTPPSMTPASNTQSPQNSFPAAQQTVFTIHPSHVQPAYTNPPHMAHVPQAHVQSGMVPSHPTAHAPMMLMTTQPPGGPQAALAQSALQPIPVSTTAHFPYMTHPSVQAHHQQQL

Structure (SMILES)	Potency
CCCCc1c(-c2ccccc2OC)ncn1Cc1ccc(-c2ccccc2)cc1	22.4 µM (active)
CCC(NC(C)C)C(O)c1ccc(O)c2[nH]c(=O)ccc12 (configuration not stated)	inactive
Cn1c(SCC(=O)NCC2CCCO2)ncc(C(=O)Nc2ccc(Cl)cc2)c1=O (configuration not stated)	35.5 µM (active)
Oc1nc2c(O)ncnc2nc1-c1ccccc1	inactive
COc1cc(O)c(C(=O)/C=C/c2ccccc2)c(OC)c1	35.5 µM (active)
O=c1c2sccc2nc(SCc2cc(=O)n3cc(Br)ccc3n2)n1Cc1ccccn1	inactive
COC(=O)c1scc(C)c1NC(=O)CSc1ccc(Cl)cc1	inactive
COc1ccc([C@H]2C[C@H](O)[C@@H](n3cc(-c4ccc(F)cc4)nn3)CN2CC2CCCCC2)cc1	39.8 µM (active)
CCn1c(=N)c(C(=O)NCCCOC)cc2c(=O)n3cccc(C)c3nc21	inactive
COc1ccc(C(C)NCCC(c2ccc(OC(C)C)cc2)c2ccccc2OC)cc1 (configuration not stated)	39.8 µM (active)
O=C(NCc1ccccc1Cl)c1ccc2c(=O)n(CC3CCCO3)c(=S)[nH]c2c1 (configuration not stated)	inactive
COCc1cc(C)nc2sc(C(=O)Nc3nccs3)c(N)c12	inactive
C=C1CC(COc2ccc3c(C)c(Cl)c(=O)oc3c2)(c2ccccc2)OC1=O (configuration not stated)	9.47 µM (active)
CCOc1cccc(C2c3c(-c4cc(C)ccc4O)n[nH]c3C(=O)N2Cc2ccco2)c1 (configuration not stated)	39.8 µM (active)
CCOc1cc2c(cc1/C=C1/NC(=O)N(CC(=O)OC)C1=O)OCO2	inactive
CCOC(=O)Cc1csc(NC(=O)CN2CCN(c3ccccc3)CC2)n1	inactive
Fc1cccc(/C=N/Nc2cc(N3CCOCC3)ncn2)c1	inactive
CN1CCN(c2ccc(NC(=O)c3sc4ccccc4c3Cl)cc2)CC1	inactive
Cc1c(NC(=O)CCC2CCCCC2)cc(C(=O)N2CCOCC2)cc1[N+](=O)[O-]	inactive
O=C(O)c1ccc(C=C(c2nc3ccccc3s2)c2nc3ccccc3s2)cc1	inactive
CC(C)C(C)(C#N)NC(=O)CSc1nnc(C(F)(F)F)n1C (configuration not stated)	inactive
COc1cccc2sc(Nc3nnc(-c4ccc(F)cc4)o3)nc12	31.6 µM (active)
O[C@H]1CN(CC2CCCCC2)[C@@H](c2ccc(Cl)cc2)C[C@@H]1n1cc(C2CC2)nn1	20 µM (active)
COc1ccc(/C=C2/CCCC(CN(C)C)C2=O)cc1 (configuration not stated)	13.4 µM (active)
COc1ccc(-n2cc(C(=O)c3cc(Cl)ccc3O)cc(C#N)c2=O)cc1	inactive
COc1ccccc1C(C[N+](=O)[O-])c1c(N)n(C)c(=O)n(C)c1=O (configuration not stated)	14.1 µM (active)
CCN(CC)CCCNc1cc(C(F)(F)F)c(C#N)c2nc3ccccc3n12	inactive
